Results as given in publication PMC9911399, “Two distinct binding modes provide the RNA-binding protein RbFox with extraordinary sequence specificity”.
Numbering of substitutions follows the chain as printed; changes in the protein carry UniProt numbers. Whole data set: some 16,000 sequences, median “ka relative to ugcaugu” near 0.096, cut for the highest 2% near 0.35. What follows is part of a selection rich in the highest values, with near analogues and random picks from the rest.

T1: RBFOX1 RRM RbFoxmut (Fox-RRM*) (Homo sapiens, UniProt Q9NWB1 109-208, R118D;E147R;N151S;E152T)
T1 sequence: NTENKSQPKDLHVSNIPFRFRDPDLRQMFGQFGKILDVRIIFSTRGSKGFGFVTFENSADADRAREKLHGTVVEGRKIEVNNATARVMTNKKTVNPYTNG

B1: CUGGUGA (DNA:RNA)
RNA: GGGAGACCGGAAUUCAGAUUGUCCCUGGUGAUUAAAUCCCGUCGUAGCCACCA
DNA 1: CAATCTGAATTCCGGTCTCCC
DNA 2: TGGTGGCTACGACGGGATT
B2: AGGAGUA (DNA:RNA)
RNA: B1 RNA with C25A, U26G, G28A, U29G, G30U
DNA 1: CAATCTGAATTCCGGTCTCCC
DNA 2: TGGTGGCTACGACGGGATT
B3: UAGUAGU (DNA:RNA)
RNA: B1 RNA with C25U, U26A, G28U, U29A, A31U
DNA 1: CAATCTGAATTCCGGTCTCCC
DNA 2: TGGTGGCTACGACGGGATT
B4: UCUCUCG (DNA:RNA)
RNA: B1 RNA with C25U, U26C, G27U, G28C, G30C, A31G
DNA 1: CAATCTGAATTCCGGTCTCCC
DNA 2: TGGTGGCTACGACGGGATT
B5: ACGUCAA (DNA:RNA)
RNA: B1 RNA with C25A, U26C, G28U, U29C, G30A
DNA 1: CAATCTGAATTCCGGTCTCCC
DNA 2: TGGTGGCTACGACGGGATT
B6: UUCCUAC (DNA:RNA)
RNA: B1 RNA with C25U, G27C, G28C, G30A, A31C
DNA 1: CAATCTGAATTCCGGTCTCCC
DNA 2: TGGTGGCTACGACGGGATT
B7: GAAAACG (DNA:RNA)
RNA: GGGAGACCGGAAUUCAGAUUGUCCGAAAACGUUAAAUCCCGUCGUAGCCACCA
DNA 1: CAATCTGAATTCCGGTCTCCC
DNA 2: TGGTGGCTACGACGGGATT
B8: AGGCUUG (DNA:RNA)
RNA: B1 RNA with C25A, U26G, G28C, G30U, A31G
DNA 1: CAATCTGAATTCCGGTCTCCC
DNA 2: TGGTGGCTACGACGGGATT
B9: GUCGGCU (DNA:RNA)
RNA: B1 RNA with C25G, G27C, U29G, G30C, A31U
DNA 1: CAATCTGAATTCCGGTCTCCC
DNA 2: TGGTGGCTACGACGGGATT
B10: CACCGGC (DNA:RNA)
RNA: B1 RNA with U26A, G27C, G28C, U29G, A31C
DNA 1: CAATCTGAATTCCGGTCTCCC
DNA 2: TGGTGGCTACGACGGGATT
B11: GGCUUGU (DNA:RNA)
RNA: B1 RNA with C25G, U26G, G27C, G28U, A31U
DNA 1: CAATCTGAATTCCGGTCTCCC
DNA 2: TGGTGGCTACGACGGGATT
B12: GUCGGGC (DNA:RNA)
RNA: B1 RNA with C25G, G27C, U29G, A31C
DNA 1: CAATCTGAATTCCGGTCTCCC
DNA 2: TGGTGGCTACGACGGGATT
B13: AGGAGGC (DNA:RNA)
RNA: B1 RNA with C25A, U26G, G28A, U29G, A31C
DNA 1: CAATCTGAATTCCGGTCTCCC
DNA 2: TGGTGGCTACGACGGGATT
B14: GUCCGGC (DNA:RNA)
RNA: B1 RNA with C25G, G27C, G28C, U29G, A31C
DNA 1: CAATCTGAATTCCGGTCTCCC
DNA 2: TGGTGGCTACGACGGGATT
B15: CCCCGGC (DNA:RNA)
RNA: B1 RNA with U26C, G27C, G28C, U29G, A31C
DNA 1: CAATCTGAATTCCGGTCTCCC
DNA 2: TGGTGGCTACGACGGGATT
B16: ACCAGGC (DNA:RNA)
RNA: B1 RNA with C25A, U26C, G27C, G28A, U29G, A31C
DNA 1: CAATCTGAATTCCGGTCTCCC
DNA 2: TGGTGGCTACGACGGGATT
B17: CGGCUUG (DNA:RNA)
RNA: B1 RNA with U26G, G28C, G30U, A31G
DNA 1: CAATCTGAATTCCGGTCTCCC
DNA 2: TGGTGGCTACGACGGGATT
B18: GGGGGGC (DNA:RNA)
RNA: B1 RNA with C25G, U26G, U29G, A31C
DNA 1: CAATCTGAATTCCGGTCTCCC
DNA 2: TGGTGGCTACGACGGGATT
B19: GGGCUUG (DNA:RNA)
RNA: B1 RNA with C25G, U26G, G28C, G30U, A31G
DNA 1: CAATCTGAATTCCGGTCTCCC
DNA 2: TGGTGGCTACGACGGGATT
B20: GUGGAAC (DNA:RNA)
RNA: B1 RNA with C25G, U29A, G30A, A31C
DNA 1: CAATCTGAATTCCGGTCTCCC
DNA 2: TGGTGGCTACGACGGGATT
B21: CAAUUGA (DNA:RNA)
RNA: B1 RNA with U26A, G27A, G28U
DNA 1: CAATCTGAATTCCGGTCTCCC
DNA 2: TGGTGGCTACGACGGGATT
B22: GGUCCAG (DNA:RNA)
RNA: B7 RNA with A26G, A27U, A28C, A29C, C30A
DNA 1: CAATCTGAATTCCGGTCTCCC
DNA 2: TGGTGGCTACGACGGGATT
B23: GCCCCAG (DNA:RNA)
RNA: B7 RNA with A26C, A27C, A28C, A29C, C30A
DNA 1: CAATCTGAATTCCGGTCTCCC
DNA 2: TGGTGGCTACGACGGGATT
B24: CAUGAAU (DNA:RNA)
RNA: B1 RNA with U26A, G27U, U29A, G30A, A31U
DNA 1: CAATCTGAATTCCGGTCTCCC
DNA 2: TGGTGGCTACGACGGGATT
B25: AAUACGG (DNA:RNA)
RNA: B7 RNA with G25A, A27U, A29C, C30G
DNA 1: CAATCTGAATTCCGGTCTCCC
DNA 2: TGGTGGCTACGACGGGATT
B26: CUGUACC (DNA:RNA)
RNA: B1 RNA with G28U, U29A, G30C, A31C
DNA 1: CAATCTGAATTCCGGTCTCCC
DNA 2: TGGTGGCTACGACGGGATT
B27: AGCUGAC (DNA:RNA)
RNA: GGGAGACCGGAAUUCAGAUUGUCCAGCUGACUUAAAUCCCGUCGUAGCCACCA
DNA 1: CAATCTGAATTCCGGTCTCCC
DNA 2: TGGTGGCTACGACGGGATT
B28: AUGUCCG (DNA:RNA)
RNA: B27 RNA with G26U, C27G, G29C, A30C, C31G
DNA 1: CAATCTGAATTCCGGTCTCCC
DNA 2: TGGTGGCTACGACGGGATT
B29: AUGUAUA (DNA:RNA)
RNA: B1 RNA with C25A, G28U, U29A, G30U
DNA 1: CAATCTGAATTCCGGTCTCCC
DNA 2: TGGTGGCTACGACGGGATT
B30: AUGGAUC (DNA:RNA)
RNA: B1 RNA with C25A, U29A, G30U, A31C
DNA 1: CAATCTGAATTCCGGTCTCCC
DNA 2: TGGTGGCTACGACGGGATT
B31: AUGGAGA (DNA:RNA)
RNA: B1 RNA with C25A, U29A
DNA 1: CAATCTGAATTCCGGTCTCCC
DNA 2: TGGTGGCTACGACGGGATT
B32: GUCCAUG (DNA:RNA)
RNA: B7 RNA with A26U, A27C, A28C, C30U
DNA 1: CAATCTGAATTCCGGTCTCCC
DNA 2: TGGTGGCTACGACGGGATT
B33: AUGUUGU (DNA:RNA)
RNA: B1 RNA with C25A, G28U, A31U
DNA 1: CAATCTGAATTCCGGTCTCCC
DNA 2: TGGTGGCTACGACGGGATT
B34: AUGGAUG (DNA:RNA)
RNA: B1 RNA with C25A, U29A, G30U, A31G
DNA 1: CAATCTGAATTCCGGTCTCCC
DNA 2: TGGTGGCTACGACGGGATT
B35: AUGUUCG (DNA:RNA)
RNA: B1 RNA with C25A, G28U, G30C, A31G
DNA 1: CAATCTGAATTCCGGTCTCCC
DNA 2: TGGTGGCTACGACGGGATT
B36: CCAUGUA (DNA:RNA)
RNA: B27 RNA with A25C, G26C, C27A, A30U, C31A
DNA 1: CAATCTGAATTCCGGTCTCCC
DNA 2: TGGTGGCTACGACGGGATT
B37: AUGUUUG (DNA:RNA)
RNA: B1 RNA with C25A, G28U, G30U, A31G
DNA 1: CAATCTGAATTCCGGTCTCCC
DNA 2: TGGTGGCTACGACGGGATT
B38: AUGUGUA (DNA:RNA)
RNA: B27 RNA with G26U, C27G, A30U, C31A
DNA 1: CAATCTGAATTCCGGTCTCCC
DNA 2: TGGTGGCTACGACGGGATT
B39: ACCAUGU (DNA:RNA)
RNA: B27 RNA with G26C, U28A, G29U, A30G, C31U
DNA 1: CAATCTGAATTCCGGTCTCCC
DNA 2: TGGTGGCTACGACGGGATT

What follows are binders tested against T1, RBFOX1 RRM RbFoxmut (Fox-RRM*) (assay: EMSA; HiTS-Eq, 1 nM pool, 10 min; buffer printed only for the single-RNA assays: 10 mM Tris pH 7.5, 150 mM NaCl, 3.4 mM EDTA, 0.001% NP-40, 30 C). Conditions: tags: His6 N-terminal (pET28a); label: 5' 32P.
Procedure, shortened: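 Purified RbFox RRM (wild type or mutant) was equilibrated for 10 min in 50 µL with 1 nM of a 5′-radiolabelled pool of RNA with 7 randomized nucleotides, its flanks annealed to DNA oligonucleotides, across increasing protein concentrations. Free RNA was separated by 8% native PAGE, excised, reverse-transcribed, PCR-barcoded and sequenced on an Illumina HiSeq 2500. Relative association constants came from read-count changes of each variant against the control reaction, normalised to the cognate motif.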
For B1, the binding signal was 0.0924 KA relative to UGCAUGU.
In the case of B2, the binding signal is reported as 0.168 KA relative to UGCAUGU.
B3 was tested, and the binding signal was 0.121 KA relative to UGCAUGU.
For B4, the binding signal was 0.0757 KA relative to UGCAUGU.
B5 was tested, and the binding signal was 0.0727 KA relative to UGCAUGU.
With B6 the binding signal was 0.0836 KA relative to UGCAUGU.
With B7 the binding signal was 0.0811 KA relative to UGCAUGU.
B8 was tested, and the binding signal was 0.388 KA relative to UGCAUGU.
With B9 the binding signal was 0.116 KA relative to UGCAUGU.
B10 was tested, and the binding signal was 0.0862 KA relative to UGCAUGU.
In the case of B11, the binding signal is reported as 0.359 KA relative to UGCAUGU.
In the case of B12, the binding signal is reported as 0.0929 KA relative to UGCAUGU.
In the case of B13, the binding signal is reported as 0.118 KA relative to UGCAUGU.
For B14, the binding signal was 0.116 KA relative to UGCAUGU.
In the case of B15, the binding signal is reported as 0.0573 KA relative to UGCAUGU.
B16 was tested, and the binding signal was 0.0949 KA relative to UGCAUGU.
For B17, the binding signal was 0.431 KA relative to UGCAUGU.
With B18 the binding signal was 0.0893 KA relative to UGCAUGU.
With B19 the binding signal was 0.371 KA relative to UGCAUGU.
B20 was tested, and the binding signal was 0.112 KA relative to UGCAUGU.
B21 was tested, and the binding signal was 0.0875 KA relative to UGCAUGU.
B22 was tested, and the binding signal was 0.0861 KA relative to UGCAUGU.
B23 was tested, and the binding signal was 0.117 KA relative to UGCAUGU.
For B24, the binding signal was 0.114 KA relative to UGCAUGU.
B25 was tested, and the binding signal was 0.0866 KA relative to UGCAUGU.
With B26 the binding signal was 0.137 KA relative to UGCAUGU.
B27 was tested, and the binding signal was 0.109 KA relative to UGCAUGU.
B28 was tested, and the binding signal was 0.14 KA relative to UGCAUGU.
With B29 the binding signal was 0.23 KA relative to UGCAUGU.
In the case of B30, the binding signal is reported as 0.298 KA relative to UGCAUGU.
B31 was tested, and the binding signal was 0.139 KA relative to UGCAUGU.
In the case of B32, the binding signal is reported as 0.151 KA relative to UGCAUGU.
With B33 the binding signal was 0.245 KA relative to UGCAUGU.
In the case of B34, the binding signal is reported as 0.64 KA relative to UGCAUGU.
For B35, the binding signal was 0.412 KA relative to UGCAUGU.
In the case of B36, the binding signal is reported as 0.2 KA relative to UGCAUGU.
For B37, the binding signal was 0.626 KA relative to UGCAUGU.
With B38 the binding signal was 0.364 KA relative to UGCAUGU.
B39 was tested, and the binding signal was 0.102 KA relative to UGCAUGU.
